Reference: the supplement of paper PMC7695840
Structures can show the parent of a compound that is named as a salt.

Tests used:
[1] = system: Staphylococcus aureus MW2 delta-mecA (mecA-); assay: normalized GFP fluorescence (growth of mecA- strain) (fraction of control range); higher = more growth of mecA- strain; conditions: compound concentration: 150 uM; cefoxitin: subinhibitory; fluorescent label: GFP
Procedure, shortened: (§1)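 Fluorescence from DsRed (540/590) and GFP (485/520) was recorded after 20 h of static growth at 37 °C and 90% humidity. The wells held a 1:1 mix of pre-induced S. aureus MW2 cells, gene-bearing with DsRed and gene-deleted with GFP, in LB with a daily-set subinhibitory antibiotic dose, dispensed at 5 µL/well onto 150 μM compound (1.5% DMSO) in 1536-well plates, single replicate. Each channel was scaled per plate between single-strain control medians, excluding plates with high untreated ratios and rows with DsRed/GFP >10.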

[2] = system: Staphylococcus aureus MW2 (mecA+); assay: normalized DsRed fluorescence (growth of mecA+ strain) (fraction of control range); higher = more growth of mecA+ strain; conditions: compound concentration: 150 uM; cefoxitin: subinhibitory; fluorescent label: DsRed
Procedure, shortened: as §1

SMILES | normalized GFP fluorescence [1] | normalized DsRed fluorescence [2]
O=C1CN(/N=C/c2ccc(-c3ccc([N+](=O)[O-])cc3)o2)C(=O)N1 | 0.519 | 0.706
COc1cc(C2Oc3ccc(C4Oc5cc(O)cc(O)c5C(=O)C4O)cc3OC2CO)ccc1O (centres undefined) [Silymarin (Silybin B)] | 0.34 | 0.987
CC(C[N+](C)(C)C)OC(N)=O (centres undefined) | 0.554 | 0.879
CO/N=C(\C(=O)N[C@@H]1C(=O)N2C(C(=O)O)=C(C[N+]3(C)CCCC3)CS[C@H]12)c1csc(N)n1 | 0.0193 | 0.073
C[C@]12CC[C@@H]3c4ccc(O)cc4CC[C@H]3[C@@H]1C[C@@H](O)[C@@H]2O | 0.63 | 0.459
CN[C@@H]1[C@H](O[C@H]2[C@H](O[C@H]3[C@H](O)[C@@H](O)[C@H](N=C(N)N)[C@@H](O)[C@@H]3N=C(N)N)O[C@@H](C)[C@]2(O)C=O)O[C@@H](CO)[C@H](O)[C@H]1O | 0.752 | 0.69
OC[C@@H](O)[C@@H](O)[C@H](O)[C@@H](O)CO [Sorbitol (Glucitol)] | 0.227 | 1.15
C[C@]12C=CC(=O)N[C@@H]1CC[C@@H]1[C@@H]2CC[C@]2(C)[C@@H](C(=O)Nc3cc(C(F)(F)F)ccc3C(F)(F)F)CC[C@@H]12 [Dutasteride] | 0.284 | 0.52
CN(C)CCc1c[nH]c2ccc(CS(=O)(=O)N3CCCC3)cc12 | 0.546 | 1
CCC1(C)CC(=O)NC1=O (centres undefined) | 0.678 | 0.691
Nc1nc2[nH]cnc2c(=S)[nH]1 | 0.329 | 1.33
CNC(=C[N+](=O)[O-])NCCSCc1csc(CN(C)C)n1 | 0.575 | 0.785
COC(=O)C1=C(C#N)NC(C)=C(C(=O)OC(C)C)C1c1cccc([N+](=O)[O-])c1 (centres undefined) [Nilvadipine (ARC029)] | 0.333 | 1.55
CCC(CC)[C@H](NC(C)=O)[C@@H]1[C@H](O)[C@@H](C(=O)O)C[C@H]1NC(=N)N [Peramivir Trihydrate] | 0.634 | 0.659
Cc1ccnc2c1NC(=O)c1cccnc1N2C1CC1 | 0.755 | 0.431
Nc1nc(=O)n([C@@H]2CS[C@H](CO)O2)cc1F [Emtricitabine] | 0.4 | 0.622
CN(C)C(=N)NC(=N)N | 0.544 | 0.887
O=C(NCC(O)CO)c1c(I)c(C(=O)NCC(O)CO)c(I)c(N(CCO)C(=O)CO)c1I (centres undefined) | 0.368 | 1.04
Nc1ncnc2c1ncn2[C@@H]1O[C@H](CO)[C@@H](O)[C@@H]1O | 0.428 | 0.346

SMILES | normalized GFP fluorescence [1] | normalized DsRed fluorescence [2]
CC(COc1ccccc1)N(CCCl)Cc1ccccc1 (centres undefined) | 0.632 | 0.449
CC(C)N1CCN(c2ccc(OCC3COC(Cn4cncn4)(c4ccc(Cl)cc4Cl)O3)cc2)CC1 (centres undefined) | 0.199 | 0.734
CC[C@]12C=CCN3CC[C@@]4(c5cc([C@@]6(C(=O)OC)C[C@@H]7C[C@@H](C(C)(F)F)CN(Cc8c6[nH]c6ccccc86)C7)c(OC)cc5N(C)[C@H]4[C@@](O)(C(=O)OC)[C@@H]1OC(C)=O)[C@@H]32 [Vinflunine Tartrate] | 0.315 | 0.556
CC(C)/N=c1\cc2n(-c3ccc(Cl)cc3)c3ccccc3nc-2cc1Nc1ccc(Cl)cc1 | 0.344 | 1.15
C[C@]12CC[C@@H]3c4ccc(O)cc4C[C@@H](CCCCCCCCC[S+]([O-])CCCC(F)(F)C(F)(F)F)[C@H]3[C@@H]1CC[C@@H]2O (some centres undefined) | 0.185 | 0.667
COc1ccc(CCN(C)CCCC(C#N)(c2ccc(OC)c(OC)c2)C(C)C)cc1OC (centres undefined) | 0.734 | 0.717
CCc1cccc2c3c([nH]c12)C(CC)(CC(=O)O)OCC3 (centres undefined) | 0.0954 | 0.562
CCCCCCOC(=O)NC(=N)c1ccc(NCc2nc3cc(C(=O)N(CCC(=O)OCC)c4ccccn4)ccc3n2C)cc1 | 0.00832 | 0.473
CCN(CC)CCNC(=O)c1cc(S(C)(=O)=O)ccc1OC | 0.437 | 0.945
NC[C@H](O)c1ccc(O)c(O)c1 | 0.502 | 1.06
COc1ccc(CN(CCN(C)C)c2ncccn2)cc1 | 0.471 | 0.813
CN1CCC[C@@H]1CCO[C@](C)(c1ccccc1)c1ccc(Cl)cc1 [Clemastine Fumarate] | 0.00687 | 0.338
O=S(=O)(O)CCS | 0.0478 | 0.565
Cn1c(=O)c2nc[nH]c2n(C)c1=O | 0.449 | 0.42
CCOC(=O)C(C)(C)Oc1ccc(Cl)cc1 | 0.258 | 0.633
CCOC(=O)O[C@]1(C(=O)OCCl)CC[C@H]2[C@@H]3CCC4=CC(=O)C=C[C@]4(C)[C@H]3[C@@H](O)C[C@@]21C [Loteprednol etabonate] | 0.281 | 0.603
NS(=O)(=O)c1cc2c(cc1Cl)NC(C1CC3C=CC1C3)NS2(=O)=O (centres undefined) | 0.463 | 0.69
C=C1/C(=C\C=C2/CCC[C@]3(C)[C@@H]([C@H](C)CCCC(C)(C)O)CC[C@@H]23)C[C@@H](O)C[C@@H]1O [Calcitriol (Rocaltrol)] | -0.00685 | 1
